Results filed as inconclusive are left out. A call without a number means that no potency is given here. Values without a mark were called inactive. Active and inactive are the calls of the source. The call rests on the fitted dose curve; in most records, active means well fitted curve in the direction sought with a large enough effect; inconclusive means small, poorly fitted or top-dose-only effect, or another doubt; inactive means no such curve, though single readings can be large; an effect the other way counts as inactive or inconclusive.

One experiment can be described thus: qHTS of pediatric cancer cell lines to identify multiple opportunities for drug repurposing: Primary screen for DAOY cells (AID 1347090). Further: nearly all actives have a fitted effect of over 55% in size. The note with it: DAOY medulloblastoma viability, CellTiter-Glo luminescence, 48 h; series mostly up to 46 µM. The gist of the method: (§1)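 Cell viability, CellTiter-Glo luminescence; 500-1,000 cells/well, 8- or 11-point titration, 48 h compound exposure at 37 degrees C, 5% CO2. Controls: DMSO neutral, bortezomib 2.3 µM final as positive.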
On the technique in general: Quantitative high-throughput screening tests each substance at several concentrations.
For the molecule `CC(=O)NC(Cc1ccccc1)C(=O)O` (stereo not drawn), the Potency result was “inactive”.
The same measure, in the same setting: in the case of `CS(=O)(=O)c1ccc([C@@H](O)[C@@H](CF)NC(=O)C(Cl)Cl)cc1` it was “inactive”.
Still for that read-out and setting: in the case of `Nc1nc2c(ncn2CCC(CO)CO)c(=O)[nH]1` it was “inactive”; in that of `Cc1cccc(Nc2cc(Cl)nc(SCC(=O)O)n2)c1C`, “inactive”; in that of `CC(C)(C)NCC(O)COc1ccc(NC(=O)NC2CCCCC2)cc1` (stereo not drawn), “inactive”.
Same read-out and setting: in the case of `O=C1NS(=O)(=O)c2ccccc21` it was “inactive”; in that of `O=C(O)c1ccccn1`, “inactive”.
Take `CC(C)(O)c1ccccc1CC[C@@H](SCC1(CC(=O)O)CC1)c1cccc(/C=C/c2ccc3ccc(Cl)cc3n2)c1`: the Potency entry is “inactive”.
The same measure, in the same setting: in the case of `COc1ccccc1O` it was “inactive”; in that of `Cc1c(Cl)cccc1Nc1ccccc1C(=O)O`, “inactive”.
Take `N[C@@H](CSSC[C@H](N)C(=O)O)C(=O)O`: the activity change, negative = cytotoxic was 14.8% [at 0.597 µM].
For `CCCCCCCCCCCCOS(=O)(=O)O`, the Potency result is “inactive”.
The same measure, in the same setting: with `C[C@@H]1CN(c2c(F)c(F)c3c(=O)c(C(=O)O)cn(C4CC4)c3c2F)C[C@H](C)N1` the entry was “inactive”.
The same measure, in the same setting: with `O=C1O[C@H](CO)[C@@H](O)[C@H](O)[C@H]1O` the entry was “inactive”.
Still for that read-out and setting: in the case of `CC(=O)Nc1ccc(/C=N/NC(N)=S)cc1` it was “inactive”; in that of `O=C(O)CC(O)C(=O)O` (stereo not drawn), “inactive”.
Take `C[C@@H]1CC[C@@]2(OC1)O[C@H]1C[C@H]3[C@@H]4CC[C@H]5C[C@@H](O)CC[C@]5(C)[C@H]4CC(=O)[C@]3(C)[C@H]1[C@@H]2C`: the activity change, negative = cytotoxic is 10.7% [at 4.84 µM].
Take `N[C@H]1C(O)O[C@H](CO)[C@@H](O)[C@@H]1O` (stereo partly drawn): the Potency entry is “inactive”.
Same read-out and setting: in the case of `C[C@H](N)[C@H](O)c1cccc(O)c1` it was “inactive”; in that of `CCCCN1CCCC[C@H]1C(=O)Nc1c(C)cccc1C`, “inactive”.
Same read-out and setting: with `CN(N=O)C(=O)N[C@@H]1[C@@H](O)[C@H](O)[C@@H](CO)O[C@@H]1O` the entry was “inactive”.
As for `CN(C)CCCO[C@@H]1[C@H]2OC(C)(C)O[C@H]2O[C@@H]1C(O)CO` (stereo partly drawn), the Potency result is “inactive”.
Still for that read-out and setting: in the case of `O=c1cc[nH]c(=S)[nH]1` it was “inactive”.
Same read-out and setting: in the case of `Nc1ccc(S(=O)(=O)Nc2ccccc2)cc1` it was “inactive”; in that of `O=c1cc(CO)occ1O`, “inactive”.
The same measure, in the same setting: in the case of `COc1cc(C)c(Cc2cnc(N)nc2N)cc1OC` it was “inactive”; in that of `CC(C)(C)C(=O)C(Oc1ccc(Cl)cc1)n1ccnc1` (stereo not drawn), “inactive”; in that of `COc1cc2[nH]c(=O)[nH]c(=O)c2cc1OC`, “inactive”.
Consider `COc1ccc(S(=O)(=O)Nc2nnc(CC(C)C)s2)cc1`, for which the Potency entry is “inactive”.
On the same count and under the same terms, in the case of `CCC(=O)Nc1ccc(O)cc1` it was “inactive”; in that of `CC1(C)[C@@H]2CC[C@@]1(C)C(=O)C2`, “inactive”.
Still for that read-out and setting: with `CN1CCOC(c2ccccc2)c2ccccc2C1` (stereo not drawn) the entry was “inactive”.
Turning to `CCN(CC)C(=O)Nc1ccc(OCC(O)CNC(C)(C)C)c(C(C)=O)c1` (stereo not drawn), the Potency entry was “inactive”.
Same read-out and setting: in the case of `CCCCOc1cc(C(=O)OCCN(CC)CC)ccc1N` it was “inactive”.

Another experiment in a line: qHTS of pediatric cancer cell lines to identify multiple opportunities for drug repurposing: Primary screen for SJ-GBM2 cells (AID 1347091). As to conditions: SJ-GBM2 viability, CellTiter-Glo luminescence, 48 h; series mostly up to 46 µM. The gist of the method: as §1
As for `CC(=O)NC(Cc1ccccc1)C(=O)O` (stereo not drawn), the Potency result was “inactive”.
Turning to `CS(=O)(=O)c1ccc([C@@H](O)[C@@H](CF)NC(=O)C(Cl)Cl)cc1`, the Potency result is “inactive”.
The same measure, in the same setting: in the case of `Nc1nc2c(ncn2CCC(CO)CO)c(=O)[nH]1` it was “inactive”.
Same read-out and setting: with `Cc1cccc(Nc2cc(Cl)nc(SCC(=O)O)n2)c1C` the entry was “inactive”; with `CC(C)(C)NCC(O)COc1ccc(NC(=O)NC2CCCCC2)cc1` (stereo not drawn), “inactive”; with `O=C1NS(=O)(=O)c2ccccc21`, “inactive”.
Same read-out and setting: in the case of `O=C(O)c1ccccn1` it was “inactive”.
Consider `CC(C)(O)c1ccccc1CC[C@@H](SCC1(CC(=O)O)CC1)c1cccc(/C=C/c2ccc3ccc(Cl)cc3n2)c1`, for which the Potency entry was “inactive”.
On the same count and under the same terms, in the case of `COc1ccccc1O` it was “inactive”.
For `Cc1c(Cl)cccc1Nc1ccccc1C(=O)O`, the Potency entry was “inactive”.
Consider `N[C@@H](CSSC[C@H](N)C(=O)O)C(=O)O`, for which the activity change, negative = cytotoxic is 12.9% [at 0.597 µM].
Take `CCCCCCCCCCCCOS(=O)(=O)O`: the Potency result was “inactive”.
Same read-out and setting: in the case of `C[C@@H]1CN(c2c(F)c(F)c3c(=O)c(C(=O)O)cn(C4CC4)c3c2F)C[C@H](C)N1` it was “inactive”; in that of `O=C1O[C@H](CO)[C@@H](O)[C@H](O)[C@H]1O`, “inactive”; in that of `CC(=O)Nc1ccc(/C=N/NC(N)=S)cc1`, “inactive”.
On the same count and under the same terms, in the case of `O=C(O)CC(O)C(=O)O` (stereo not drawn) it was “inactive”.
As to `C[C@@H]1CC[C@@]2(OC1)O[C@H]1C[C@H]3[C@@H]4CC[C@H]5C[C@@H](O)CC[C@]5(C)[C@H]4CC(=O)[C@]3(C)[C@H]1[C@@H]2C`, the activity change, negative = cytotoxic is 26.5% [at 4.84 µM].
As to `N[C@H]1C(O)O[C@H](CO)[C@@H](O)[C@@H]1O` (stereo partly drawn), the Potency result is “inactive”.
Still for that read-out and setting: in the case of `C[C@H](N)[C@H](O)c1cccc(O)c1` it was “inactive”; in that of `CCCCN1CCCC[C@H]1C(=O)Nc1c(C)cccc1C`, “inactive”; in that of `CN(N=O)C(=O)N[C@@H]1[C@@H](O)[C@H](O)[C@@H](CO)O[C@@H]1O`, “inactive”.
The same measure, in the same setting: in the case of `CN(C)CCCO[C@@H]1[C@H]2OC(C)(C)O[C@H]2O[C@@H]1C(O)CO` (stereo partly drawn) it was “inactive”; in that of `O=c1cc[nH]c(=S)[nH]1`, “inactive”; in that of `Nc1ccc(S(=O)(=O)Nc2ccccc2)cc1`, “inactive”.
Same read-out and setting: in the case of `O=c1cc(CO)occ1O` it was “inactive”.
Take `COc1cc(C)c(Cc2cnc(N)nc2N)cc1OC`: the Potency result was “inactive”.
Consider `CC(C)(C)C(=O)C(Oc1ccc(Cl)cc1)n1ccnc1` (stereo not drawn), for which the Potency entry was “inactive”.
The same measure, in the same setting: in the case of `COc1cc2[nH]c(=O)[nH]c(=O)c2cc1OC` it was “inactive”; in that of `COc1ccc(S(=O)(=O)Nc2nnc(CC(C)C)s2)cc1`, “inactive”.
On the same count and under the same terms, in the case of `CCC(=O)Nc1ccc(O)cc1` it was “inactive”; in that of `CC1(C)[C@@H]2CC[C@@]1(C)C(=O)C2`, “inactive”.
The same measure, in the same setting: in the case of `CN1CCOC(c2ccccc2)c2ccccc2C1` (stereo not drawn) it was “inactive”; in that of `CCN(CC)C(=O)Nc1ccc(OCC(O)CNC(C)(C)C)c(C(C)=O)c1` (stereo not drawn), “inactive”; in that of `CCCCOc1cc(C(=O)OCCN(CC)CC)ccc1N`, “inactive”.

(Values after PubChem BioAssay (NCATS).)
